# A selection: hits, their analogues and other compounds. The true share with any hit is near 5.7%.
# hcDAF12 agonist = H. contortus DAF-12 activation, primary screen; hit rate 1.4% among 370,000; HEK293 hcDAF-12 lit1-tk-luc reporter, luminescence; 0% DMSO, 100% Δ7-dafachronic acid; AID 652067; activation, % at 6.8 µM;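 active = activation above the mean of all tested compounds plus 3 SD, cut at about 5.5% in these data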;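 also: 100% = response to 3 µM Δ7-dafachronic acid high control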
# DAX1 inh-1 = NR0B1 (DAX1) inhibition; HEK293 Gal4-DAX1 luciferase reporter, luminescence; inhibition, % at 6.75 µM; hit rate 0.99% among 340,000;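 active = inhibition above the mean over all tested compounds plus 3 SD, cut at about 4.2% in these data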;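 also: 0% = DAX1-transfected cells with DMSO and 100% = empty-vector control cells with DMSO; inhibition shows as a rise in luminescence from relieved DAX1 repression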
# Target sequence (P51843 207-470 limits assumed): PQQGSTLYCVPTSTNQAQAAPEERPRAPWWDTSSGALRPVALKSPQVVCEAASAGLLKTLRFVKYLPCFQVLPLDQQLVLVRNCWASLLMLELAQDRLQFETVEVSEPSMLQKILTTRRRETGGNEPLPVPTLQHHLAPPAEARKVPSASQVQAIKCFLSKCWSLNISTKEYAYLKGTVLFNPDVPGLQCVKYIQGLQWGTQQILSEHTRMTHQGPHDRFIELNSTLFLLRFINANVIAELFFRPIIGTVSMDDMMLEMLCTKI
# DAX1 inh-2 = blocks DAX1 repression of SF-1 activated StAR promoter | inhibition, % at 6.8 µM | HEK293T StAR-luciferase reporter, SF-1/DAX-1 repression relief | AID 652010 | hit rate 1.1% among 370,000;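 active = inhibition above the mean over all tested compounds plus 3 SD, cut at about 3.6% in these data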;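 also: 0% = DAX-1 cells with DMSO and 100% = cells lacking DAX-1 with DMSO; higher inhibition means more luminescence from relief of DAX-1 repression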
# ssDAF-12 act = S. stercoralis DAF-12 activation, primary screen | HEK293 ssDAF-12/GRIP1 lit1-tk-luc reporter, luminescence; % of 3 µM dafachronic acid response | activation, % at 6.8 µM | hit rate 1% among 370,000 | AID 652126;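 active = activation above the mean over all tested compounds plus 3 SD, cut at about 0.9% in these data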;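 also: 0% = DMSO-only wells and 100% = 3 µM delta7-dafachronic acid wells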
# AHR activator = activators of human aryl hydrocarbon receptor | hit rate 2.5% among 320,000 | activation, % at 5 µM | AHR-responsive luciferase reporter cells, luminescence; in the data active = activation above about 47%;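 also: 0% = vehicle wells and 100% = reference agonist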
# hgDAF-12 ag = hgDAF-12 agonism, primary luciferase screen; HEK293 GAL4-hgDAF12 UAS-luciferase reporter, agonist luminescence; normalized to butyrate control; activation, % at 6.8 µM; hit rate 1.8% among 370,000; AID 687014;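 active = activation above a cutoff set at the mean of all screened compounds plus 3 SD, cut at about 10% in these data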;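 also: 0% = DMSO wells and 100% = sodium butyrate wells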
# The depositor's hits bear a star; nt = not tested or not shown.
SMILES,hcDAF12 agonist,DAX1 inh-1,DAX1 inh-2,ssDAF-12 act,AHR activator,hgDAF-12 ag
COc1ccc(NS(=O)(=O)c2ccc(C(=O)NCC3(N4CCOCC4)CCCCC3)cc2)cc1,-1,2,4,-1,-2,-4
Clc1cccc(Cl)c1Cn1ccc(C2CC2)n1,1,2,3,-1,6,9
CN(c1ccc(C(=O)Nc2ccc3c(c2)OCCO3)cc1)S(C)(=O)=O,4,1,2,-1,3,6
NS(=O)(=O)c1ccc(NC(=O)CN2C(=O)C3C4C=CC(C4)C3C2=O)cc1 (configuration not stated),-1,5.5*,1,-1,-2,-1
COCCn1c(SCC(=O)Nc2c(C)n(C)n(-c3ccccc3)c2=O)nc2ccccc2c1=O,0,0,0,-1,-1,-2
COc1cccc(OC)c1C(=O)NNC(=O)c1cccc(COc2ccc3c(c2)CCC3)c1,2,-4,2,-1,-5,12*
O=C(Nc1ccc2c(c1)C(=O)OC2)c1ccc(Cl)cc1Cl,5.6*,-1,0,-1,1,1
CCOc1cccc2sc(N(CCN(CC)CC)C(=O)c3ccc(S(=O)(=O)N4CCCCC4)cc3)nc12,0,-1,0,2.0*,9,0
Cc1ccc(S(=O)(=O)N2CCCCC2)cc1NC(=O)Cc1c[nH]c2ccccc12,5.8*,0,0,0,23,-1
O=C(CCn1c(=O)oc2ccccc21)NCc1ccco1,-1,0,1,-1,-1,0
COc1cccc(CSc2nc3ccccc3[nH]2)c1,1,1,2,-1,2,13*
CC1(c2nnnn2-c2ccc3c(c2)OCCO3)CCC(=O)N1Cc1cccc(C(F)(F)F)c1 (configuration not stated),-1,nt,-2,-1,nt,0
COCc1c(C#N)c(NCCc2ccc(F)cc2)nc(C)c1[N+](=O)[O-],0,0,0,0,76*,0
O=C(c1cc2ccccc2oc1=O)N(Cc1ccco1)C1CCS(=O)(=O)C1 (configuration not stated),5,1,1,0,0,13*
Cc1cc(O)c(-c2cc(O)c(C)cc2O)cc1O,4,0,0,-1,52*,-1
c1ccc(-c2nc(-c3cccnc3)n[nH]2)cc1,1,nt,0,-1,65*,7
CCOc1ccccc1NC(=O)Nn1cnnc1,-1,1,2,-1,7,1
Fc1cccc(C2NN=C(c3ccccc3)S2)c1 (configuration not stated),10*,3,4.5*,2.3*,17,28*
CCOc1ccc(N(CC(=O)NN=C2CCN(C)CC2)S(=O)(=O)c2ccc(Br)cc2)cc1,2,0,1,-1,nt,0
O=C(NC1CC1)C1=C[C@@H](c2ccc(C(F)(F)F)cc2)C[C@@H](OCCCCO)O1,0,0,0,0,12,8
Cc1ccc(CNC(=O)CCCn2nc(C)n3ccnc3c2=O)cc1,-2,1,0,-1,-4,1
O=C1CN(C(=O)c2ccc(Br)o2)C(c2ccccc2)c2cc(Br)ccc2N1 (configuration not stated),1,0,0,-1,70*,-4
N#CCSc1ccsc1C(=O)Nc1ccc(F)cc1,2,0,0,-2,50*,4
O=c1[nH]c(CSc2nnc3ccccn23)nc2ccccc12,1,0,0,-1,15,-1
COC(=O)c1ccccc1NC(=O)c1ccc(-c2ccc(Br)cc2)o1,-2,0,-1,-2,11,-4
SMILES,hcDAF12 agonist,DAX1 inh-1,DAX1 inh-2,ssDAF-12 act,AHR activator,hgDAF-12 ag
COc1cc(NC(=O)c2ccccc2)c(OC)cc1NC(=O)CN1CCOCC1,-3,1,-1,-2,29,1
COc1ccc(NC(=O)CCSc2ccc(F)cc2)cc1,3,4.2*,3,0,9,10
Cc1ccc(NC(=S)NNC(=S)NC2CCCCC2)cc1,0,0,0,-2,50*,8
CC(=O)c1cccc(NC(=O)Nc2cccnc2)c1,-3,0,-1,-1,65*,3
O=C(Nc1ccc(S(=O)(=O)N2CCCC2)cc1)c1cncc(Br)c1,-1,-1,-2,-2,1,-2
O=C1NC[C@@H](CCCCN2C[C@H](Cc3ccccc3)N(CCc3ccccc3)C(=O)C2=O)N(Cc2ccccc2)C1=O,-1,nt,-1,-1,nt,-1
O=C(Oc1ccc(-c2cnc3ccccc3n2)cc1)c1ccco1,5.6*,4,3,0,-1,10
